Assay outcomes deposited in PubChem by several laboratories.
MIN6 prolif: inducers of MIN6 beta-cell proliferation, primary screen, ATP luminescence, uHTS; MIN6 cells proliferation, ATPlite luminescence, 48 h; cells starved in 0.2% serum; 100% = growth in 10% serum; proliferation, % at 10 µM; 330,000 compounds, 0.29% hits; AID 2380, 2010;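 active = compounds whose signal lies at least 3.5 SD above the mean of all wells on their plate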
OPRM1-OPRD1 inv: inverse agonists of MOR-DOR heterodimerization, primary screen, cell-based, luminescence. inhibition, % at 9.3 µM. cell-based MOR-DOR heterodimer luminescence, inverse agonism. Mu-type opioid receptor (Homo sapiens) + Delta-type opioid receptor (Homo sapiens), …. AID 504357, 2011. 340,000 compounds, 0.21% hits; in the data active = inhibition above about 22%, passing the limit was not always enough
HTR5A inv ag: HTR5A inverse agonists in luminescence cell assay, primary screen, counter-screen for OPRM1-OPRD1 heterodimer inverse agonist project, full-deck HTS; 340,000 compounds, 0.083% hits; inhibition, % at 9.3 µM; 5-hydroxytryptamine receptor 5A (Homo sapiens), P47898; HTR5A cell line, inverse agonism; in the data active = inhibition mostly above about 23%, no sharp cut-off; inactive = mostly below about 18%
MOR-DOR ag-1: agonists of OPRM1-OPRD1 heterodimerization, primary screen, cell-based, luminescence. Mu-type opioid receptor (Homo sapiens) + Delta-type opioid receptor (Homo sapiens), …. cells. activation, % at 9.3 µM. 340,000 compounds, 0.3% hits
HTR5A ag: HTR5A agonists in luminescence cell assay, primary screen, counter-screen for OPRM1-OPRD1 heterodimer agonist project, full-deck HTS; 5-hydroxytryptamine receptor 5A (Homo sapiens), P47898; activation, % at 9.3 µM; AID 504692, 2011; cell-based; 340,000 compounds, 0.61% hits; in the data active = activation mostly above about 9.5%, no sharp cut-off; inactive = mostly below about 7.6%
p-CIP stab down: p/CIP-EGFP fusion destabilizers, primary screen, fluorescence, F442A cells; Q05BA5; 16 h; decrease of EGFP signal, % at 10 µM; 290,000 compounds, 0.01% hits;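 active = EGFP signal decrease of at least 30% at 10 µM or well 3 SD below plate mean, unless failing retest; inactive = the rest, including hits failing retest or dose response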
MOR-DOR ag-2: OPRM1-OPRD1 heterodimerization promoters, counter-screen for HTR5A agonist project, cell-based, luminescence | activation, % at 9.3 µM | 800 compounds, 13% hits | shares compounds with HTR5A ag | U2OS counter-screen cells, complementation luminescence, 3 h
HTR5A ag conf: HTR5A agonists, retest of hits, confirmation, cell-based, luminescence | activation, % at 9.3 µM | HTR5A agonist cell assay | shares compounds with HTR5A ag | 800 compounds, 17% hits; in the data active = activation above about 17%
A number is an active result; 0 = inactive; - = no result given. Most compounds without a hit are left out; they make up all but 1.4% or so of the library. Cut-off read from the data, not from the text of the source, unless noted: active = activation above about 18%; inactive = the rest.

SMILES	MIN6 prolif	OPRM1-OPRD1 inv	HTR5A inv ag	MOR-DOR ag-1	HTR5A ag	p-CIP stab down	MOR-DOR ag-2	HTR5A ag conf
Cc1cc(C(=O)CCC(=O)NC(C)c2ccc(S(N)(=O)=O)cc2)c(C)s1 (stereo unspecified)	0	0	0	0	0	-	-	-
COCCCNc1nc(N)c([N+](=O)[O-])c(NCC2CCCO2)n1 (stereo unspecified)	0	0	0	0	15	0	0	0
O=C(COc1cc(F)ccc1[N+](=O)[O-])Nc1cccc(S(=O)(=O)NC2=NCCC2)c1	0	0	0	0	0	-	-	-
O=S(=O)(c1cccc(NC(=S)N2CCN(c3cccc(Cl)c3)CC2)c1)C(F)F	0	0	0	0	15	0	31	0
O=C(c1ccc(Cl)cc1)N1CCN(S(=O)(=O)/C=C/c2ccccc2)CC1	0	0	0	0	0	-	-	-
CNc1ccccc(-c2ccc3ccccc3n2)c1=O	0	0	0	0	15.2	0	0	38.8
Cc1cc[n+](Cc2ccccc2)c(N)c1	0	0	0	0	14	-	55	0
Cc1cc(C(=O)COC(=O)c2ccc(O)cc2O)c(C)n1-c1ccccc1	0	0	0	0	0	-	-	-
O=C(NC(CSC(=O)c1ccccc1)C(=O)O)OCc1ccccc1 (stereo unspecified)	-	0	0	0	0	-	-	-
CN(C)N=Nc1ccc(-c2cn(Cc3ccccc3)cn2)cc1	0	0	0	0	0	0	-	-
CN(CC(=O)Nc1ccc(Cl)cc1)C(=O)CCc1nc2sc3c(c2c(=O)[nH]1)CCCC3	0	0	0	0	21	-	0	0
O=C(NCCNC(=O)c1ccc(-c2ccc(Cl)c(Cl)c2)o1)c1cnccn1	0	0	0	0	0	0	-	-
CCOC(=O)c1ccc(N[C@@H]2CCN3C(=O)c4ccccc4[C@@H]3C[C@H]2O)cc1	-	0	0	0	0	-	-	-
COC(=O)c1cc(-c2ccc(Br)cc2)n[nH]1	0	0	0	0	0	0	-	-
CCOc1ccc(-n2c(SCC(=O)Nc3ccc(CC)cc3)nc3n[nH]c(C)c3c2=N)cc1	0	0	0	0	17.4	0	0	0
Cc1ccc(-n2c(O)c(C=NC3CCS(=O)(=O)C3)c3ccccc3c2=O)cc1C (stereo unspecified)	0	0	0	0	15.3	0	0	0
Cc1ccc(S(=O)(=O)N2CCN(C(=O)COC(=O)CNC(=O)c3ccccc3F)CC2)c(C)c1	-	0	0	0	0	-	-	-
O=C(OCC(=O)N1CCc2ccccc2C1)c1c(F)cccc1Cl	0	0	0	0	0	-	-	-
COc1ccccc1N1CCN(C(=O)C2CCN(C(=O)c3cccc(Cl)c3)CC2)CC1	0	0	0	0	0	0	-	-
Cn1c(SCC(=O)NCC2CCCO2)nc2c([nH]c3ccccc32)c1=O (stereo unspecified)	0	0	0	0	22	0	0	0
Cc1ccc(C(=O)c2coc3c2C(=O)C(=O)c2ccccc2-3)cc1	0	0	0	0	18.7	0	0	0
COc1cc(CNCCc2ccccc2)cc(Br)c1OCC(=O)Nc1ccccc1C	0	0	0	0	18.3	0	0	0
c1ccc(-c2ccc3ccccc3n2)cc1	0	0	0	0	0	-	-	-
COC(=O)c1ccc(-c2cc(C(=O)O)c3cc4c(cc3n2)OCCO4)cc1	0	0	0	0	17	0	0	0
CC(=O)NC12CC3CC(C1)CC(C(=O)N1CCN(S(=O)(=O)c4ccccc4C#N)CC1)(C3)C2	-	0	0	0	0	-	-	-
SMILES	MIN6 prolif	OPRM1-OPRD1 inv	HTR5A inv ag	MOR-DOR ag-1	HTR5A ag	p-CIP stab down	MOR-DOR ag-2	HTR5A ag conf
C/C(=N\NC(=O)CNc1cccc(C)c1)c1ccc(Br)s1	0	0	0	0	25	0	0	34
NS(=O)(=O)c1cccc(NC(=O)CSc2nnc3n2CCCCC3)c1	0	0	0	0	0	-	-	-
COCC(=O)N1CCC(Oc2ccc(C(=O)N3CCCCCC3)cc2)CC1	0	0	0	0	0	0	-	-
C/C(=N/NS(=O)(=O)c1ccc(Cl)cc1)c1ccc2c(c1)OCO2	0	0	0	0	15	-	0	0
COC(=O)c1cc(-c2c[nH]c3ccccc23)n[nH]1	0	0	0	0	30.5	0	0	0
O=C1NC(=O)C2(CCCCCC2)N1	-	0	0	0	0	-	-	-
NC1=NC(=O)/C(=C/c2cn(Cc3ccccc3)c3ccccc23)S1	0	0	0	0	16.4	0	0	16.7
CN(C(=O)c1cccc(NC(=O)Cc2ccc(NC(=O)C3CCCN(C(=O)CCc4ccccc4)C3)cc2)c1)C1CCC1 (stereo unspecified)	-	0	0	0	20.4	-	0	0
COc1cc(/C=C2\SC(=O)N(CCN)C2=O)ccc1OS(=O)(=O)c1cc(C)ccc1C	-	0	0	0	22.0	0	18.6	0
C/C(=N/Nc1ccnc2cc(Cl)ccc12)c1ccc(O)cc1	0	0	0	0	0	-	-	-
Cc1cccc(OCc2n(CC(=O)OC3CC(C)CCC3C(C)C)c3ccccc3[n+]2C)c1 (stereo unspecified)	0	0	0	0	17.4	0	0	0
Cc1cc(C(=O)COC(=O)c2ccc(O)cc2O)c(C)n1-c1ccc(OC(F)F)cc1	0	0	0	0	27	-	0	25
O=S(=O)(N/N=C\C=C\c1ccccc1)c1ccc(Br)cc1	0	0	0	0	19	0	0	0
CCCc1cc(C(=O)O)c2ccccc2n1	0	0	0	0	0	0	-	-
COc1cc(CCNc2ccc3nnc(-c4ccccc4)n3n2)cc(OC)c1OC	0	0	0	0	17	0	0	0
Cc1cc(C)c(CC(=O)c2ccccc2)c(C)c1	-	0	0	0	0	-	-	-
O=[N+]([O-])c1cccc(N/N=C/c2cc([N+](=O)[O-])ccc2O)c1	0	0	0	0	0	0	-	-
O=C(NCCc1ccc(F)cc1)C(=O)NCC1CCCN1S(=O)(=O)c1cccs1 (stereo unspecified)	0	0	0	0	15	-	0	0
C/C(=N\NC(=O)Cc1ccccc1)c1ccc(Br)s1	0	0	0	0	0	0	-	-
